# Test results reported in the supplement of paper PMC13380429.
# Values without a mark were called inactive.
# Tested on: Vero E6 infected with SARS-CoV-2
# Experiment: SARS-CoV-2 infection rate relative to infected DMSO; higher = more infection, active = 60 or less
# Conditions: 24 h
row,Compound,SARS-CoV-2 infection rate
1,Cc1ccc(S(=O)(=O)OCC(=O)Nc2ccc(C(=O)O)c(O)c2)cc1 [STAT3-inhibitor-VI] (10 µM),110%
2,O=C1c2c(O)cc(O)cc2O[C@H](c2ccc(O)c(O)c2)[C@H]1O [taxifolin] (10 µM),99.5%
3,c1cc(-c2cnn3cc(-c4ccc(OCCN5CCCCC5)cc4)cnc23)ccn1 [dorsomorphin] (0.833333 µM),96.5%
4,Oc1ccc(CC2NCCc3cc(O)c(O)cc32)cc1 (stereo not given) [higenamine] (0.833333 µM),103%
5,C#C[C@]1(O)CC[C@H]2[C@@H]3CCC4=CC(=NO)CC[C@@H]4[C@H]3CC[C@@]21CC (mixture of isomers) [norelgestromin] (10 µM),108%
6,CNC1CC(N)C(O)C(OC2OC(CO)C(O)C3OC4(OC(C(N)CO)C(O)C(O)C4O)OC23)C1O (stereo not given) [Hygromycin B] (10 µM),86.5%
7,CC(=O)N(CC(O)CO)c1c(I)c(C(=O)NCCO)c(I)c(C(=O)NCC(O)CO)c1I (stereo not given) [ioxilan] (10 µM),114%
8,Cc1cc(-c2ccc(/N=N/c3ccc4c(S(=O)(=O)O)cc(S(=O)(=O)O)c(N)c4c3O)c(C)c2)ccc1/N=N/c1ccc2c(S(=O)(=O)O)cc(S(=O)(=O)O)c(N)c2c1O [evans-blue] (0.833333 µM),110%
9,CC(C)CCN1c2nc(Nc3cc(F)c(O)c(F)c3)ncc2N(C)C(=O)[C@@H]1C (0.833333 µM),106%
10,CCn1cc(C(=O)O)c(=O)c2cnc(N3CCCC3)nc21 [piromidic-acid] (10 µM),99.5%
11,CC(C)NCCN(C(C)C)S(=O)(=O)c1ccc(Cl)cc1Cl (10 µM),110%
12,Cn1cnc2c(NCc3ccccc3)nc(NCCO)nc21 [olomoucine] (10 µM),98.5%
13,c1ccc(N2CCN(CCCOc3ccc4c(c3)OCO4)CC2)cc1 (10 µM),101%
14,CC(=O)Nc1ccc(OC[C@](C)(O)C(=O)Nc2ccc([N+](=O)[O-])c(C(F)(F)F)c2)cc1 [andarine] (10 µM),116%
15,O=C(Nc1ccc(C(O)(C(F)(F)F)C(F)(F)F)cc1)c1ccc(C(F)(F)F)cc1 (10 µM),85%
16,CCCCCCCCCCCCCCCC(=O)O[C@@H]1[C@@H](O)[C@@H](O)[C@@H]([C@H](NC(=O)[C@@H]2C[C@@H](CCC)CN2C)[C@H](C)Cl)O[C@@H]1SC [clindamycin-palmitate] (10 µM),108%
17,C=C1/C(=C\C=C2/CCC[C@]3(C)[C@@H]([C@H](C)/C=C/[C@H](C)C(C)(C)O)CC[C@@H]23)C[C@@H](O)C[C@@H]1O [ercalcitriol] (10 µM),97.5%
18,COC(=O)C1=C(C)NC(C)=C(C(=O)OC(C)C)[C@@H]1c1cccc2nonc12 [isradipine] (10 µM),104%
19,CC/C(=C(/CC)c1ccc(O)cc1)c1ccc(O)cc1 [diethylstilbestrol] (10 µM),102%
20,CC(C)CNc1nc(-c2cccc3ncccc23)cn2c(-c3ccc(C(=O)NC4CC4)cc3)cnc12 (10 µM),99.5%

row,Compound,SARS-CoV-2 infection rate
1,CC(C)c1ccc(C(=O)N=C(N)N)cc1S(C)(=O)=O [cariporide] (10 µM),101%
2,Nc1nc(OCc2ccccc2)c2nc[nH]c2n1 [O6-benzylguanine] (10 µM),108%
3,CN(C(=O)CN1C(=O)COc2cc(Cl)c(Cl)cc21)[C@@H](CN1CCCC1)c1ccc(-c2cccc(C(N)=O)c2)cc1 (0.833333 µM),104%
4,COP(=O)(OC)OC(c1ccc(Cl)cc1)P(=O)(OC)OC (stereo not given) [mifobate] (10 µM),106%
5,CN1CCN(C(=O)C2C(C(=O)O)[C@H]3CC[C@@H]2O3)CC1 (stereo not given in full) (10 µM),110%
6,COc1cc(C)[nH]c(=O)c1CNC(=O)c1c(C)n([C@H](C)C2CCOCC2)c2ccccc12 (10 µM),96.5%
7,FC(F)OC(F)(F)C(F)Cl (stereo not given) [enflurane] (10 µM),98.5%
8,N[C@@H](CSC(c1ccccc1)(c1ccccc1)c1ccccc1)C(=O)O [S-trityl-L-cysteine] (0.833333 µM),110%
9,C=CCCCCCCCCC(=O)[O][Zn][O]C(=O)CCCCCCCCC=C [zinc-undecylenate] (10 µM),110%
10,CCCCCCCCCCCCCCSCC(=O)O [tetradecylthioacetic-acid] (10 µM),112%
11,CCOC(=O)Nc1cc2c(c(N)n1)N=C(c1ccccc1)[C@H](C)N2 [mivobulin] (10 µM),112%
12,COCCNC(=O)COc1ccc(OCCNC[C@H](O)COc2ccccc2)cc1 (10 µM),102%
13,Cn1c(=O)c2c(ncn2CCO)n(C)c1=O [etofylline] (10 µM),104%
14,CCN1C(C)(C)CC(Oc2ccc(C(=O)Nc3ccc(NC(=O)Nc4cc(C(C)(C)C)on4)cc3)nc2)CC1(C)C (10 µM),101%
15,Nc1ccccc1NC(=O)c1ccc(CNc2nccc(-c3cccnc3)n2)cc1 [mocetinostat] (0.833333 µM),104%
16,CS(=O)(=O)N1CCc2c(-c3cnc(N)nc3)nc(N3CCOCC3)nc21 (0.833333 µM),110%
17,CNC(=O)c1nn(C)c2c1C(C)(C)Cc1cnc(Nc3ccc(N4CCN(C)CC4)cc3)nc1-2 (10 µM),112%
18,O=C(Nc1ccc(CN2CCOCC2)cc1)c1ccc(-c2cccc(Cl)c2)o1 (10 µM),110%
19,C=C(C)[C@H]1CN[C@H](C(=O)O)[C@H]1CC(=O)O [kainic-acid] (10 µM),79%
20,COc1ccccc1N1CCN(CCN2C(=O)c3ccccc3C(C)(C)C2=O)CC1 (10 µM),100%
